The list is not random: actives were taken first. Their share in the collection is about 1.8%.
DSG3 Ab inh – inhibitors of pemphigus antibody binding to DSG3, primary screen, biochemical, bead-based, flow cytometry, scFv-GFP. binding (percent of control), % at 10 µM. 310,000 compounds, 0.48% hits. DSG3-coupled beads, scFv-anti-DSG3-GFP binding; stronger effect = lower value. AID 588358, 2011. Desmoglein-3 (Homo sapiens), P32926;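 active = binding more than 3 SD below its plate's average and above zero; inconclusive = below that plate limit but binding exactly zero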
Target sequence (P32926 whole entry, looked up): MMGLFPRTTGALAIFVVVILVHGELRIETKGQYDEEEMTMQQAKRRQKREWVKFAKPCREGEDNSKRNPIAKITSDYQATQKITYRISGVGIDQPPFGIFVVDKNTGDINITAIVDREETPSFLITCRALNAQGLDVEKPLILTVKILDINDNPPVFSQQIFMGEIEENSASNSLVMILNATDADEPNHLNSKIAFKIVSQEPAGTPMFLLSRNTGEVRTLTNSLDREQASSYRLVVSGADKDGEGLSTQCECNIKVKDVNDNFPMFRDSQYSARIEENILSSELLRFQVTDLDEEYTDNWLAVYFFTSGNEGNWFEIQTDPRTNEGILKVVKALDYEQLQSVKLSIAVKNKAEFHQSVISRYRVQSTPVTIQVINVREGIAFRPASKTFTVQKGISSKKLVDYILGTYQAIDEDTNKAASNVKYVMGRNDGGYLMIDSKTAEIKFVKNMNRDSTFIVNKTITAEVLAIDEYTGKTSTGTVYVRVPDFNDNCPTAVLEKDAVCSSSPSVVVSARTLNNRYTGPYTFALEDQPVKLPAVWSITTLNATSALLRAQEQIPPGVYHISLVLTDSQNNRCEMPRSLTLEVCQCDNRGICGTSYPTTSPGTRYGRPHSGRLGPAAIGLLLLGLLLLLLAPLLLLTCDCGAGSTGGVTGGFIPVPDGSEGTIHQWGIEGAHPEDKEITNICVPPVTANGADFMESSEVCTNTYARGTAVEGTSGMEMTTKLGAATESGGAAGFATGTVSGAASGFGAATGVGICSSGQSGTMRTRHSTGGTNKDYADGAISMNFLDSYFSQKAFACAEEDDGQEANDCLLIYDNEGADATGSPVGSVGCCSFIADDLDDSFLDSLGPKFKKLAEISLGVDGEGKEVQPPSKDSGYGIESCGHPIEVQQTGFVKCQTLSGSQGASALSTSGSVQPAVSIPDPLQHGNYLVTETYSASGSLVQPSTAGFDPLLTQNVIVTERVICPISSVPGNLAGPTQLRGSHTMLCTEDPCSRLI
LANA-H2A inh – blockers of LANA interaction with H2A/H2B – biochemical, FP readout, HTS, primary screen | inhibition, % (test concentration not listed) | Protein LANA1 (Human herpesvirus 8 type P (isolate GK18)), Q9QR71 | cell-free LANA-H2A/H2B peptide, fluorescence polarization | 320,000 compounds, 0.6% hits; in the data active = inhibition mostly above about 10%, no sharp cut-off; inactive = mostly below about 6.7%
VLA-4 inh – inhibition in human VLA-4 binding assay, primary screen, VLA-4 allosteric modulator project, MLPCN library, flow cytometry, VLA-4 expressing cells; ligand binding flow cytometry; inhibition, % (about 7 µM as worked out from the volumes in the protocol); 330,000 compounds, 0.2% hits; AID 2557, 2010
GRK2 inh – compounds blocking aptamer binding on GRK2 – biochemical, human GRK2, bead flow cytometry, HTS, primary screen | inhibition of aptamer binding, % at 10 µM | FAM-aptamer displacement from GRK2 | Beta-adrenergic receptor kinase 1 (Homo sapiens), P25098 | 330,000 compounds, 0.59% hits;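 active = inhibition of aptamer binding above 40%, roughly 3 SD of noise, on plates passing a quality check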;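 note: median bead fluorescence of bound FAM aptamer so fluorescent compounds give negative values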
HDAC3 inh – HDAC3 deacetylase inhibitors, primary screen, biochemical, fluorescence, cell-free homogeneous | 320,000 compounds, 0.15% hits | inhibition, % at 8.3 µM | AID 2718, 2010 | recombinant HDAC3, fluorogenic peptide/trypsin coupled; in the data active = inhibition above about 26%, passing the limit was not always enough; inconclusive = no clear call, values can overlap the other calls
PKD1 inh – inhibitors of human PKD1 kinase, biochemical, fluorescence polarization; Serine/threonine-protein kinase D1 (Homo sapiens), Q15139; PKD1 kinase fluorescence polarization assay; inhibition, % (test concentration not listed); 200,000 compounds, 0.056% hits; AID 797, 2007
Large screens that a line does not name were inactive; ! = not confirmed by another sample. Cut-off read from the data, not from the text of the source, unless noted: active = inhibition above about 50%; inactive = the rest.

CCc1cc2cc3c(cc2nc1SCC(=O)Nc1cc(C)on1)OCO3	DSG3 Ab inh 87
O=C(N/N=C/c1cn(Cc2cccc(F)c2)c2ccccc12)c1cc(O)cc(O)c1	DSG3 Ab inh inconclusive, GRK2 inh 89 (no result: PKD1 inh)
O=C(CSc1ccc2nnc(-c3cccnc3)n2n1)Nc1ccc(F)cc1	LANA-H2A inh 31 (no result: PKD1 inh)
CSc1nsc(SCC(=O)Nc2ccc(C(N)=O)cc2)n1	LANA-H2A inh 31 (no result: PKD1 inh)
Cc1ccc(S(=O)(=O)/C(C#N)=C/c2c[nH]c3ccccc23)cc1	LANA-H2A inh 17
O=C1C=CC(=O)N1CCCCCCCCCCN1C(=O)C=CC1=O	none (no result: LANA-H2A inh, VLA-4 inh, GRK2 inh, HDAC3 inh, PKD1 inh)
CCOC(=O)c1sc(NC(=O)CSC(=S)N2CCN(C)CC2)nc1C	none (no result: PKD1 inh)
COc1ccc(CN(C)CCCn2cnc3c(OCc4ccccc4)ncnc32)cc1OC	none (no result: LANA-H2A inh, VLA-4 inh, GRK2 inh, HDAC3 inh, PKD1 inh)
CC(Sc1nnc(N)s1)C(=O)Nc1ccc2c(c1)OCO2 (centres undefined)	DSG3 Ab inh 89 (no result: LANA-H2A inh, VLA-4 inh, GRK2 inh, HDAC3 inh, PKD1 inh)
COc1ccc(-c2nnc(COc3ccc4ccccc4c3)o2)cc1OC	none
COC(=O)c1cc(C(=O)c2cc(F)ccc2O)cn2c(=O)c3c(C)c(C)sc3nc12	none (no result: PKD1 inh)
O=c1[nH]cc(COCC(F)CCl)c(=O)[nH]1 (centres undefined)	DSG3 Ab inh 72 (no result: PKD1 inh)
Cc1ccc(S(=O)(=O)n2nccc2-c2c(-c3ccc(Cl)cc3)noc2C)cc1	LANA-H2A inh 17 (no result: PKD1 inh)
Fc1ccccc1OCCCCN1CCCCC1	none (no result: PKD1 inh)
O=C(Oc1ccc2c(-c3ccccc3)cc(=O)oc2c1)c1cccs1	none
O=C(CCN1CCN(c2ccccc2F)CC1)Nc1cccc(F)c1	none (no result: PKD1 inh)
CCN(CC)S(=O)(=O)c1ccc2oc(SCC(=O)Nc3cc(C)on3)nc2c1	LANA-H2A inh 98.9 (no result: PKD1 inh)
Cc1ccc(S(=O)(=O)N2CCOC2CNC(=O)C(=O)NCCc2c[nH]c3ccccc23)cc1 (centres undefined)	LANA-H2A inh 42.1
Cc1cc(C)c(C#N)c(SCC(O)COc2ccc(Br)cc2)n1 (centres undefined)	none (no result: PKD1 inh)
COc1ccc(NC(=O)CNc2ccccc2N2CCCC2=O)cc1S(=O)(=O)N1CCOCC1	DSG3 Ab inh inconclusive (no result: PKD1 inh)
N#CC(c1nc2ccccc2nc1N1CCCC1)S(=O)(=O)c1ccccc1 (centres undefined)	LANA-H2A inh 17
O=C(c1ccccn1)N(Cc1ccco1)C1(C(=O)NC2CCCCC2)CCCCC1	none (no result: DSG3 Ab inh)
COC(=O)CC1C(=O)NCCN1C(=O)CSc1nc2ccc([N+](=O)[O-])cc2s1 (centres undefined)	none
CC1NC(=O)c2cccnc2-n2c1nc1cc(F)c(F)cc1c2=O (centres undefined)	none (no result: LANA-H2A inh, VLA-4 inh, GRK2 inh, HDAC3 inh, PKD1 inh)
CC(C)NC(=O)C1CCN(Cc2cccc(Oc3ccccc3)c2)CC1	none (no result: PKD1 inh)
Cn1cccc1C(=O)OCC(=O)NC(=O)c1ccc(Cl)cc1	none (no result: PKD1 inh)
N#C/C(C(=O)N1CCCCC1)=C1/N=C(NC(=O)c2ccc(F)cc2)c2ccccc21	none (no result: PKD1 inh)
CCCN(CC(=O)Nc1ccccc1C)C(=O)CCN1C(=O)c2cccc([N+](=O)[O-])c2C1=O	none (no result: PKD1 inh)
Brc1ccc(C2=CC(c3cccs3)n3ncnc3N2)cc1 (centres undefined)	LANA-H2A inh 59
CCOC(=O)C1CCN(C(=O)c2cccc(S(=O)(=O)NCc3ccccc3)c2)CC1	none (no result: DSG3 Ab inh, PKD1 inh)
COc1cccc(NC(=O)c2ccc(NC(=O)C(C)(C)C)cc2)c1	none (no result: GRK2 inh)
Cc1cc(=O)oc2cc(OCc3ccc(C(=O)OCC(=O)NC4CCS(=O)(=O)C4)cc3)ccc12 (centres undefined)	DSG3 Ab inh 70 (no result: PKD1 inh)
CCOC(=O)N1CCN(C(=S)NC(=O)c2ccc(F)c(F)c2)CC1	none
CS(=O)(=O)c1ccc(C(=O)CN2C(=O)NC3(CCCc4ccccc43)C2=O)cc1 (centres undefined)	LANA-H2A inh 17 (no result: PKD1 inh)
COc1ccc(C(=O)Nc2ccccc2NC(=O)c2ccco2)c(OC)c1	none
O=C(Nc1ccc(NC(=O)c2ccccc2O)cc1)Nc1ccc(F)cc1F	none (no result: DSG3 Ab inh, PKD1 inh)
COc1cccc(CN2CC(C(=O)NCc3ccc(C)o3)CCC2=O)c1 (centres undefined)	none (no result: LANA-H2A inh, VLA-4 inh, GRK2 inh, HDAC3 inh, PKD1 inh)
CCc1nn(CC(=O)NCCc2ccc(OC)cc2OC)c(=O)c2cc3occc3n12	none (no result: PKD1 inh)
O=S(=O)(Nc1cc(C(F)(F)F)ccc1N1CCOCC1)c1ccccc1	none (no result: DSG3 Ab inh, PKD1 inh)
CC(c1nccs1)N(C)C(=O)c1cn(Cc2cccc3ccccc23)nn1 (centres undefined)	none (no result: PKD1 inh)
Cc1ccc(S(=O)(=O)N2CCCOC2CNC(=O)C(=O)NCCc2ccco2)cc1 (centres undefined)	DSG3 Ab inh 82.1 (no result: LANA-H2A inh, VLA-4 inh, GRK2 inh, HDAC3 inh, PKD1 inh)
N#C/C(C(=O)N1CCCCC1)=C1/N=C(N)c2ccccc21	GRK2 inh 100
CCOC(=O)C1C(=O)CC(C)(O)C(C(=O)OCC)C1/C=C/c1ccccc1 (centres undefined)	LANA-H2A inh 82 (no result: VLA-4 inh, GRK2 inh, HDAC3 inh)
CCC[C@@H](O)c1cc2cc(OC)c(OC)cc2c(=O)o1	none (no result: PKD1 inh)
O=C(COC(=O)/C=C/c1ccccc1)NC(=O)NCc1ccccc1	none (no result: LANA-H2A inh, HDAC3 inh, PKD1 inh)
COc1ccc(N(C(=O)CNC(=O)c2ccco2)C(C(=O)NC2CCCC2)c2ccco2)cc1 (centres undefined)	none (no result: PKD1 inh)
CCOc1ccccc1NC(=O)c1ccc2c(O)c(S(=O)(=O)c3ccccc3)c(=O)[nH]c2c1	none (no result: LANA-H2A inh, VLA-4 inh, GRK2 inh, HDAC3 inh, PKD1 inh)
O=C(CN1CCN(S(=O)(=O)c2cccc(Br)c2)CC1)NCCc1cccs1	none (no result: DSG3 Ab inh, PKD1 inh)
CCn1c(=N)c(C(=O)NC)cc2c(=O)n3cccc(C)c3nc21	LANA-H2A inh 17 (no result: VLA-4 inh, GRK2 inh, HDAC3 inh, PKD1 inh)
CC(=O)Oc1ccccc1C(=O)C=Cc1cccc([N+](=O)[O-])c1	none (no result: LANA-H2A inh, VLA-4 inh, GRK2 inh, HDAC3 inh, PKD1 inh)
Cc1ccccc1NC(=O)Cn1nc(-c2ccccc2)nc1-c1ccccc1	DSG3 Ab inh -17
CN(C)C1(CNC(=O)C2CCC(=O)N(Cc3ccc(Cl)cc3)C2)CCCCC1 (centres undefined)	LANA-H2A inh 11 (no result: PKD1 inh)
COc1ccc2ccccc2c1C(O)c1nccn1C (centres undefined)	LANA-H2A inh 38
Cc1ccc(NC(=O)c2cccc(NC3=NC4CS(=O)(=O)CC4S3)c2)cc1C (centres undefined)	LANA-H2A inh 24 (no result: PKD1 inh)

Source: PubChem
